In PubChem BioAssay (NCI) one finds growth data, which are given here for 40 molecules.

About 83,000 compounds went through this panel and 20% of them were active in at least one assay; those are over-represented in the sample as a whole.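 Testing used 96-well plates and a 48-hour single-concentration exposure. Example: -40 means 40% of the starting cells died.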 Values without a mark were called inactive. Activity calls are given as the source filed them. How the source made its calls: active means growth percent below 10; inactive means the rest.

The experiment has as its system MDA-MB-468 breast. Briefly: NCI-60 one-dose screen, 48 h (100 = growth as untreated, 0 = no growth, -100 = all killed). Particulars: 10 µM unless noted.
Regarding `Cc1ccccc1-c1cc(Cc2ccc(F)cc2)c(=O)[nH]n1`, the growth is 109%.
With `CCc1c(Nc2ccc(C)cc2)[nH]c(N)nc1=S`, the growth is 97.3%.
Turning to `O=C(O)c1cccc(-n2ncc(Cl)c(Cl)c2=O)c1`, the growth was 74.5%.
On to `CCOC(CN1CCN(CC(C)C(=O)c2ccccc2)CC1)c1ccccc1` (stereo not given), for which the growth was 87.2%.
The result for `Cc1cc(N(CCCNc2ccnc3cc(Cl)ccc23)Cc2ccco2)nc(Cl)n1` reads 32.4%; that for `COc1cc2nc(-c3ccc(Cl)cc3)cc(OCCCN3CCCCC3)c2cc1OC`, 47.7%.
Regarding `COc1ccc(-c2csc(N(C(=O)N3CCN(c4cc5c(cc4F)c(=O)c(C(=O)O)cn5C4CC4)CC3)c3ccccc3)n2)cc1`, the growth was 7.88% (active).
`COc1ccc(OC)c(Nc2nc3nonc3nc2Nc2cc(OC)ccc2OC)c1`: the growth is 63.1%.
As to `CCCCn1c(C)nc2ccc(Nc3nc(N4CCN(C)CC4)nc4nc[nH]c34)cc21`, the growth is 82.2%.
Regarding `O=C1C=CC(=O)N1CO`, the growth is 117%.
With `O=C(Nc1ccc(-n2cc(-c3ccncc3)c(-c3ccc(O)c(Cl)c3)n2)cc1)Nc1ccc(Cl)c(C(F)(F)F)c1`, the growth is -6.63% (active).
The result for `O=C(O)C1CSC(c2ccccc2)N1` (stereo not given) reads 96.7%; that for `Cc1cc(Cl)cc(CN(Cc2ccccc2)Cc2c(O)ccc3ccccc23)c1O`, 102%.
To `CC1(C)[C@@H](O)CC[C@]2(C)[C@H]3CC[C@@H]4[C@H]5[C@H](C(=O)/C=C\c6ccc([N+](=O)[O-])cc6)CC[C@]5(O)CC[C@@]4(C)[C@]3(C)CC[C@@H]12` belongs 36.2%.
The result for `C=C1C(=O)O[C@H]2[C@H]1CC/C(CNS(=O)(=O)c1cccc3ccccc13)=C\CC[C@@]1(C)O[C@@H]21` reads 1.44% (active).
As for `O=C(CCc1nnc2sc(COc3ccccc3)nn12)c1nc2ncccc2[nH]1`, the growth was 100%.
The result for `CCNc1nc(O)c(/C=C2\C=Nc3ncccc32)s1` reads -34.7% (active); that for `CN(C=O)c1ccccc1`, 87.3%.
The result for `COC(=O)[C@]12CC[C@@H](C)[C@H](C)[C@@H]1C1=CC[C@@H]3[C@@]4(C)C[C@@H](O)OC[C@](C)(C=O)C4C(=O)C[C@@]3(C)[C@]1(C)CC2` (stereo not given in full) reads -0.84% (active); that for `COc1ccc(C2CC(c3ccc(OC)cc3O)=NN2c2ccc(S(N)(=O)=O)cc2)cc1` (stereo not given), 56%; that for `NC(N)=Nc1ccc(Oc2cccc(Nc3ccc(Cl)c(C(F)(F)F)c3)c2)cc1`, 4.84% (active).
With `CCOC(=O)c1c(C)[nH]c2ccc(O)cc12`, the growth is 102%.
`N=c1ccccn1CCO`: the growth was 113%.
For the molecule `COc1ccc(C(=O)N2NC(=O)/C(=C/c3cn(-c4ccccc4)nc3-c3ccccc3)N=C2c2ccccc2)cc1`, the growth is 95.7%.
To `COc1ccc(-c2nc3ncccn3c2-c2nnc(-c3ccsc3C)o2)cc1` belongs 86.1%; to `O=C1N=C(c2c(-c3[nH]c(=O)c4ccc(Br)cc4c3O)c(O)c3ccccc3c2O)C(=O)c2cc(Br)ccc21`, -11.5% (active); to `CCOC(=O)c1noc2c1CCc1c-2cn(Cc2ccc(OC)cc2)c1-c1cc(OC)c(OC)c(OC)c1`, 6.06% (active).
To `C(CCCSC1=NCCN1)CCSC1=NCCN1` belongs 92%; to `Cc1cccc2c(=O)c3c(sc12)c(NCCCNCCO)nc1ccccc13`, 16.3%; to `CC(C)(C)C1CCC(=NO)CC1` (stereo not given), 94%.
As for `Cn1cc([C@@H]2Nc3ccc4[nH]ncc4c3[C@H]3[C@H]4CCC(C4)[C@H]32)c(C(F)(F)F)n1`, the growth is 53.4%.
To `Nc1cc2c(cc1Br)-c1c(C(=O)O)cccc1C2O` (stereo not given) belongs 74.6%; to `CC(C)[C@H]1COC(=O)N1[C@@H]1C(=O)N([C@@H](CCC(=O)N2CCN(C3CCCC3)CC2)C(=O)N[C@@H]2CCCc3ccccc32)[C@@H]1/C=C/c1cccc(Cl)c1`, -11.4% (active).
For `CN(C)CCN1C(=O)c2c(c3c4ccccc4n4c3c3c2c2ccccc2n3C2CC(O)C(O)C4(C)O2)C1=O` (stereo not given), the growth was 12.8%.
The result for `CCNC(=S)NNC(=O)c1cc2ccc1CCc1ccc(cc1)CC2` reads 106%.
The result for `CCCCNC(=O)Oc1ccc(/C(=C(/CC)Cc2ccccc2)c2ccc(OCCCN(C)C)cc2)cc1` reads 72.9%.
Regarding `COc1ccc(Nc2cc(C)nc(NCc3ccccc3)n2)cc1`, the growth is 49.9%.
The result for `Cc1ccc(-c2nc3c(c(-c4ccccc4)nn3-c3ccccc3)c(-c3ccc(O)cc3)c2C#N)cc1` reads 52.7%.
The result for `COc1cc(N)ccc1Nc1c2ccccc2nc2ccccc12` reads 92.4%; that for `O=S(=O)(N=C1C(Cl)=C(Cl)C(=NS(=O)(=O)c2ccccc2)C(Cl)=C1Cl)c1ccccc1`, 70.3%.
